Assay outcomes: PubChem BioAssay, SRMLSC
Hits are enriched below; roughly 6.3% of the tested compounds scored in any of these assays.
Spn PMK inh – S. pneumoniae PMK inhibitors, primary screen, biochemical, mevalonate pathway, pilot trial included; inhibition, % at 10 µM; purified PMK, PK/LDH-coupled NADH absorbance 340 nm; 0.49% of 65,000 active; AID 539, 2006;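 active means top-ranked compounds by inhibition in the single 10 µM screen, taking a fixed number of the strongest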
DPM-DC inhibit – S. pneumoniae DPM-DC inhibitors, primary screen, biochemical, PK/LDH-coupled NADH fluorescence; calls only at 10 µM; purified DPM-DC; 0.49% of 65,000 active;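 active means the 320 compounds with the highest percent inhibition in the single-dose primary screen, excluding strongly autofluorescent ones, cut at about 32% in these data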;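 further: kinetic rate of NADH fluorescence loss reporting ADP formed by the decarboxylase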
NADH coupling – inhibitors of PK/LDH coupling enzymes, profiling panel, artefact control, biochemical, MLSMR library. coupled PK/LDH NADH assays, four targets. IC50, µM (doses to about 10 µM). 0.02% of 65,000 active. AID 774, 2007;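 active means single-dose screening hits from any of four coupled enzyme assays that gave an IC50 when retested across doses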;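 further: the DPM-DC format reads NADH fluorescence rather than 340 nm absorbance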
A340 absorber – compound light absorbance at 340 nm, profiling panel, artefact control, biochemical, MLSMR library, data from PS, PMK, MK assays. 65,000 tested, under 10 active. AID 708, 2007. compound absorbance at 340 nm, fold over control. fold change at 10 µM;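 active means at 10 µM dose, initial 340 nm absorbance at least 2 fold that of control wells; inactive means change under 2 fold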;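 further: initial absorbance extrapolated from kinetic A340 decline of NADH oxidation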
Spn MK inh – S. pneumoniae MK inhibitors, primary screen, biochemical, PK/LDH-coupled NADH absorbance. mevalonate kinase [Streptococcus pneumoniae D39]. purified MK, PK/LDH-coupled NADH absorbance 340 nm. inhibition, % at 10 µM. 0.48% of 65,000 active. AID 555, 2006;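 active means ranked among the strongest by inhibition in the single 10 µM screen, a fixed top-ranked set picked for dose follow-up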
Autofluor 339 – intrinsic fluorescence of library compounds, ex339/em460 – biochemical, MLSMR library, data from DPM-DC assay, artefact control, profiling panel. compound autofluorescence, ex339/em460 nm, NADH buffer; stronger effect = higher value; 1 = no-compound wells, NADH background. fluorescence fold increase at 10 µM. 5.5% of 65,000 active;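 active means at 10 µM, mean starting fluorescence two-fold or more over control wells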;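 further: signal is the first read of a kinetic run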
Each line names hits and unclear results; the compound was inactive in the other large screens.

CCN(CC)CCCN1C(=O)C(=O)/C(=C(/O)c2ccc3c(c2)OCCO3)C1c1ccc(C)o1 (stereo not given)	none
Cc1cc(C(=O)CSc2nnnn2-c2ccc(Cl)cc2)c(C)n1CC1CCCO1 (stereo not given)	DPM-DC inhibit active
Cc1cccc(N(CC(=O)NC2CCCC2)C(=O)CCCC(=O)Nc2ccccn2)c1	none
CCNc1nc(NCc2ccccc2)nc(Oc2ccc(=O)[nH]n2)n1	Autofluor 339 2.6
O=C(Nc1ccc(-c2nc3cccnc3s2)cc1)c1ccco1	Autofluor 339 2.1 (not shown: DPM-DC inhibit)
CSc1nc(C2CC2)cc(-c2cccs2)c1C#N	none
COCCCn1c(=N)c(C(=O)NCc2ccc3c(c2)OCO3)cc2c(=O)n3cccc(C)c3nc21	none
CC(=O)N1CCc2cc(S(=O)(=O)NC3CCCc4ccccc43)ccc21 (stereo not given)	Spn PMK inh 27
COc1ccc(-c2cc3nc4c(c(=O)n3[nH]2)CCC4)cc1	Autofluor 339 2.1 (not shown: DPM-DC inhibit)
c1ccc2c(c1)ncc1cccn12	Autofluor 339 2.1 (not shown: DPM-DC inhibit)
Cc1ccc2[nH]c3c(=O)n(CCCN4CCOCC4)cnc3c2c1	Autofluor 339 2.74
Cc1ccc(OCCSc2nnc(-c3ccncc3)n2C)cc1	none
COc1ccc(-n2nc3cc(C)c(NC(=O)c4cccnc4)cc3n2)cc1	Autofluor 339 3.26
N#CCSc1nc2ccc(N3CCCCC3)cc2c(=O)n1Cc1ccccc1	Autofluor 339 2.98
CCc1cc2c(=O)c(-c3nc4ccccc4n3C)c(C)oc2c(CN2CCN(CCO)CC2)c1O	Autofluor 339 2.2 (not shown: DPM-DC inhibit)
CC1(C)CC(C#N)(N2CCOCC2)CCO1 (stereo not given)	none
Cc1ccc2cc(C(c3nnnn3CC3CCCO3)N3CCc4ccccc4C3)c(=O)[nH]c2c1 (stereo not given)	none
Cc1csc2nc3ccccc3c(=O)n12	Autofluor 339 2.02
CC1CCCN(S(=O)(=O)c2cccc(-c3cn4cccnc4n3)c2)C1 (stereo not given)	Autofluor 339 3.6 (not shown: DPM-DC inhibit)
CCCn1nnc(NC(=O)c2sc3ccccc3c2Cl)n1	none
CN(C)c1nc2sc3c(c2c(=O)n1C)CC(C)(C)OC3	none
CC(C)c1nc2sc3c(SCC(=O)NCc4ccco4)ncnc3c2c2c1CCC2	none
COc1cccc(-n2c(SC3CCOC3=O)nc3ccccc3c2=O)c1 (stereo not given)	none
CCCC(=O)Nc1nn(C)c2nc3c(C)cccc3cc12	none
CCn1c(-c2ccsc2)nc2c1c(=O)[nH]c(=O)n2Cc1ccccc1	none
O=C(c1cc(-c2ccco2)on1)N1CCCc2ccccc21	Spn PMK inh 31, Spn MK inh 50
Cc1ccccc1C1CC(c2ccccc2OC(F)F)Nc2ncnn21 (stereo not given)	none
COc1ccc(-c2cc3nc(C4CCN(C(=O)OC(C)(C)C)CC4)c(C(=O)O)cn3n2)cc1	Autofluor 339 2.7
Cc1cc2oc(=O)cc(C)c2cc1NC(=O)CCC(=O)O	Autofluor 339 2.5
Cc1ccc2cc3c(nc2c1)N(Cc1ccco1)CC3	Autofluor 339 3.8 (not shown: DPM-DC inhibit)
CSCCC(NC(C)=O)C(=O)Oc1ccc2c3c(c(=O)oc2c1)CCCC3 (stereo not given)	Autofluor 339 2.1 (not shown: DPM-DC inhibit)
CN1CCN(CCCNC(=O)c2cc3c(-c4ccc(Cl)cc4)nn(C)c3s2)CC1	Autofluor 339 2.15 (not shown: DPM-DC inhibit)
COC(=O)c1sc2nc(N3CCCCC3)c3c(c2c1N)CC(C)(C)N(C)C3	Autofluor 339 2.3 (not shown: DPM-DC inhibit)
CCOc1ccc(S(=O)(=O)Nc2ccccc2SC)c2cccnc12	none
O=c1[nH]cnc2c1oc1ccccc12	none
Cc1ccc(CNC(=O)C2CCN(S(=O)(=O)c3c(C)noc3C)CC2)cc1	Spn MK inh active
CC(C)NC(=O)Cn1cc(C#N)c2cc(Br)ccc21	none
Cc1cccc2cc3c(NC(=O)c4ccccn4)nn(C)c3nc12	Autofluor 339 2.1
COCCCN=C(c1ccco1)n1c(=S)nc(-c2ccco2)n(CCCOC)c1=S	none
CCOC(=O)c1ccc(NC(=O)CSc2nc(C)cc(=O)[nH]2)cc1	Spn PMK inh 26
CCOC(=O)c1cccc(NC(=O)C2CCC(CNc3c(N4CCOCC4)c(=O)c3=O)CC2)c1 (stereo not given)	none
N#Cc1nc(-c2ccccc2F)oc1NCCN1CCOCC1	Autofluor 339 2.1 (not shown: DPM-DC inhibit)
Cc1ccc2[nH]c(=O)c(CN(CCN3CCOCC3)C(=O)Nc3ccccc3F)cc2c1	Spn MK inh active
CCOC(=O)c1cccc(NC(=O)CSc2nnc(-c3ccoc3C)n2CCOC)c1	none
Cc1cc(NC(=O)C2CC(c3ccc(F)cc3)=NO2)n(-c2ccccc2)n1 (stereo not given)	none
Cc1cc(NC(=O)COC(=O)c2ccc(S(=O)(=O)N3CCCc4ccccc43)cc2)no1	none
O=C(O)CNCC1COc2ccccc2O1 (stereo not given)	none
CCN(CC)C(=O)CSc1nc2cc3c(cc2c(=O)n1Cc1ccc2c(c1)OCO2)OCO3	none
O=S(=O)(c1ccc(F)cc1)N1CCC(N2CCCC2)CC1	Spn MK inh 50
O=c1oc2c(CN3CCOCC3)c(O)c(Cl)cc2c2c1CCCC2	Autofluor 339 3.8 (not shown: DPM-DC inhibit)
CCOc1ccc(CC(=O)C2C(=O)CCCC2=O)cc1OCC	none
COCCN1C=C(C(=O)OC)C(c2ccc(OC)c(OC)c2)C(C(=O)OC)=C1	Autofluor 339 2.2 (not shown: DPM-DC inhibit)
Cc1ccc(-c2nc(-c3cccnc3)no2)cc1	none
CC1(C)CC(NS(=O)(=O)c2ccc(S(=O)(=O)N3CCOCC3)cc2)CCO1 (stereo not given)	none
Cc1ccc(-c2ccc(CCC(=O)O)n2NC(=O)c2ccco2)cc1	none
Cc1cc(=O)n2[nH]c(-c3ccccc3Cl)cc2n1	Spn PMK inh 25
Cc1ccc2cc(C#N)c(N3CCCN(C(=O)C4CCCO4)CC3)nc2c1C (stereo not given)	Autofluor 339 2.36
Cc1ccc(S(=O)(=O)c2c(N)n(Cc3ccco3)c3nc4ccccc4nc23)cc1	Autofluor 339 2.2 (not shown: DPM-DC inhibit)
CC12CC(NC(=O)N1CCc1ccccc1)c1cc(Cl)ccc1O2 (stereo not given)	none
Nc1c(C(=O)NCc2ccco2)sc2nc(N3CCOCC3)c3c(c12)CCCC3	Autofluor 339 2.37 (not shown: DPM-DC inhibit)
N=c1c(C(=O)NCc2ccc(F)cc2)cc2c(=O)n3ccccc3nc2n1CC1CCCO1 (stereo not given)	Autofluor 339 3.9 (not shown: DPM-DC inhibit)
CC1(C)Cc2cccc(OCC(=O)Nc3ccccc3N3CCOCC3)c2O1	none
CC(C)Cn1c(-c2cccs2)nc2nc3ccccc3nc21	Autofluor 339 3.9 (not shown: DPM-DC inhibit)
CC(C)N(Cc1ccccc1)C(=O)c1cnc2n(c1=O)CCS2	none
COCCCNC(=O)CN(C1CCCCC1)S(=O)(=O)c1ccc(C)cc1	Spn PMK inh 30
COc1ccccc1OCc1nnc(SCC(=O)N2CCCCC2)n1-c1ccccc1	none
